# A selection: hits, their analogues and other compounds. The true share with any hit is near 3.3%.
# Cl transport mod: KCC2 cotransporter modulators, thallium flux, primary screen, cell-based, HEK293 KCC2, FluoZin-2 fluorescence, MLSMR | Solute carrier family 12 member 5 (Homo sapiens), Q9H2X9 | KCC2 cells, thallium flux FluoZin-2 fluorescence | B-score of Tl+ flux slope (higher = more flux/activation; lower = inhibition) at 10 µM | 2.2% of 190,000 active | AID 1456, 2008;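 active means thallium flux slope and its plate-corrected score both differing from the plate sample mean at a set confidence after two filtering rounds, in either direction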;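 further: slope of fluorescence scaled to starting intensity during 10 to 20 s after thallium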
# Calb FLC: C. albicans growth inhibition with fluconazole, primary screen, CaCi-2 strain, Alamar Blue fluorescence; C. albicans CaCi-2 (fluconazole-resistant clinical isolate) + fluconazole, 48 h; growth inhibition, % (concentration not given with the values); 0.57% of 300,000 active;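 active means growth inhibition above about 58% in most replicates, limit read from the data, passing the limit was not always enough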;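 further: all wells also contain fluconazole at 8 µg/ml as a sub-toxic cotreatment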
# Cardio protect: cardioprotection against H2O2-induced cell death, primary screen, uHTS, H9c2 cells, ATPLite luminescence | H9c2 cardiomyocytes, H2O2 injury protection, 2 h | 0.63% of 360,000 active | protection from H2O2 cell death, % at 20 µM | AID 588492, 2011;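 active means compounds giving at least 50% protection of heart cells from peroxide-induced death in the single-dose screen, raw or plate-pattern-corrected value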
# PHOSPHO1 inh: PubChem AID 1565. 1.1% of 290,000 active. inhibition, % at 13.3 µM. recombinant PHOSPHO1, absorbance phosphatase assay. Phosphoethanolamine/phosphocholine phosphatase (Homo sapiens), Q8TCT1; in the data active means inhibition above about 60%
# Target sequence (Q8TCT1 whole entry, looked up): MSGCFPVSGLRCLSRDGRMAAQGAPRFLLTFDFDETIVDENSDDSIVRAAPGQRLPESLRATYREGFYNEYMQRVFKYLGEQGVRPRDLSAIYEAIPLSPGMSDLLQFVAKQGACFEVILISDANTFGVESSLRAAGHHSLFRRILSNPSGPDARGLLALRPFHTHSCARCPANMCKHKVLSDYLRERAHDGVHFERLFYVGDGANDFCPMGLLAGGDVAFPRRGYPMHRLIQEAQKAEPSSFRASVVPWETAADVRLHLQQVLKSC
# Efflux pump mplx: inhibitors of Candida efflux pumps in yeast, primary screen, S. cerevisiae, Nile Red, multiplex; inhibition, % at 10 µM; 0.44% of 330,000 active; S. cerevisiae Candida pump triplex;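 active means plate passing quality check with inhibition over a set limit, or well fluorescence over plate mean plus 4 SD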;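 further: Nile Red retained in pooled yeast measured as flow cytometry median fluorescence; higher means more Nile Red kept so more efflux inhibition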
# A number is an active result; – = inactive; · = not tested or not shown.
SMILES,Cl transport mod,Calb FLC,Cardio protect,PHOSPHO1 inh,Efflux pump mplx
CCN1C[C@]2(CO)CC[C@H](OC)[C@@]34C5C[C@H]6[C@H](OC)C5[C@](O)(C[C@H]6OC)[C@@](O)(C(OC)C23)[C@@H]14 (stereo not given in full),·,–,–,·,–
CSc1nc(Cl)c(Br)c(N2CC2)n1,·,·,51,·,·
CN(C)c1ccc([P+](=O)c2ccc(N(C)C)cc2)cc1,–,62,–,–,–
COc1ccc2c(c1)CC1(CN2C)C(=O)NC(=O)N(CCc2ccccc2)C1=O (stereo not given),–,–,–,–,–
COc1c(C=C2C(=O)NC(=O)NC2=O)c(CCN(C)C(=O)c2ccccc2)cc2c1OCO2,·,–,–,–,–
C[C@]12CCC3[C@@H](CC[C@H]4C[C@@H](O)CC[C@]34C)C1CCC2=O (stereo not given in full),·,80,–,–,–
CCCCN1C(=N)C(CC)(CC)C(=O)NC1=O,–,–,–,–,–
Cn1ccnc1P(=S)(c1nccn1C)N1CCOCC1,·,–,–,76,–
O=c1[nH]c2ccccc2n1CCCN1CCC(n2c(=O)[nH]c3cc(Cl)ccc32)CC1,–,–,63,–,–
CC(=Nc1ccc(F)cc1)c1c(O)n(C)c(=O)[nH]c1=O,·,–,–,–,–
Cc1cc(-c2ccccc2)cc(-c2ccccc2)[n+]1CCc1ccccc1,·,97,–,·,–
COc1ccc(-n2c(/C=C/c3ccc(O)c(OC)c3)nc3ccccc3c2=O)cc1,·,–,88,–,–
CCOC(=O)/C(CCCN(CC)CC)=N\O,·,–,–,95,–
O=C(c1ccc(Cl)cc1)N1CCC2(CC1)OCCO2,·,–,–,·,–
Oc1ccc(/C=N/NP(=S)(c2ccccc2)c2ccccc2)c(O)c1O,–,104,–,84,–
Cc1cc(NC(=O)CCl)on1,–,–,–,–,–
O=C(c1ccc(Cl)cc1)C1CCCN(C2CCSCC2)C1 (stereo not given),–,–,–,–,–
Nc1c2c(nc3ccccc13)CCN(Cc1ccccc1)C2,·,–,–,–,–
CCn1c(NN=O)nc2ccccc21,–,80,–,–,–
Oc1c(Br)cc(Br)cc1Oc1ccc(Br)cc1Br,6,87,·,–,–
COc1ccc(-n2c(/C=C/c3ccc4c(c3)OCO4)nc3ccccc3c2=O)cc1,–,–,–,–,–
CN(C)c1ccc([N+](=O)[O-])c([N+](=O)[O-])c1,·,·,–,·,·
CC(C)COC(=O)c1ccccc1C(=O)OCC(C)C,–,–,–,–,–
CC(=O)N[C@@H]1CC[C@@]2(O)[C@H]3Cc4ccc(O)c5c4[C@@]2(CCN3CC2CC2)[C@@H]1O5,·,·,–,·,–
CN(C)C(=O)Oc1ccc2c(=O)c(Oc3ccccc3Br)coc2c1,·,–,–,–,–
SMILES,Cl transport mod,Calb FLC,Cardio protect,PHOSPHO1 inh,Efflux pump mplx
C[C@]12CC[C@@H](O)C[C@H]1CC[C@@H]1[C@@H]2CC[C@]2(C)C(=O)CC[C@@H]12,·,–,–,·,–
CN(C)CCNC(=O)c1cccn(Cc2cc(C(F)(F)F)cc(C(F)(F)F)c2)c1=O,·,–,–,–,–
COC(=O)C1=C(c2ccc(-c3ccccc3)c(F)c2)C[C@@H]2CC[C@H]1N2C(=O)NCCOc1ccc(OC)cc1,·,·,–,·,–
O=C1NC(=S)N(Cc2ccco2)C(=O)/C1=C\c1cccs1,–,·,·,77,·
O=P(Nc1ccccc1Cl)(c1ccccc1)c1nc2c(s1)CCCC2 (stereo not given),–,–,–,–,–
O=C(O)c1cccc2c1NC(C(=O)O)C1CC(Sc3ccccc3[N+](=O)[O-])C(Cl)C21 (stereo not given),–,·,–,62,–
COC(=O)C1=C(c2ccccc2OCc2ccccc2)C[C@@H]2CC[C@H]1N2C(=O)NCc1ccc([N+](=O)[O-])cc1,·,·,–,·,–
O=C(N/N=C/c1c(O)n(Cc2ccc(F)cc2)c(=O)[nH]c1=O)c1ccccc1O,–,–,–,–,–
C=C1C(C)C2C(Cc3ccccc3)NC(=O)C23OC(=O)/C=C/C(O)CCCC(C)C/C=C/C3C1O (stereo not given),·,·,57,·,·
Nc1cc2nc3ccccc3nc2cc1N,·,–,–,60,–
CN(C)c1ccc(NC(=O)CN2C(=O)CN=C(c3ccccc3)c3cc(Cl)ccc32)cc1,–,–,–,60,–
Cc1cc(OC(C)C(=O)NCC(O)c2ccccc2)c2c3c(c(=O)oc2c1)CCCC3 (stereo not given),·,–,–,–,–
C[N+]12CCC(CC1)C(C#N)(N1CCOCC1)C2 (stereo not given),–,–,–,101,–
Nc1ccccc1C(=O)OCCc1ccccc1,·,·,–,·,–
O=c1c2ccccc2nc(/C=C/c2ccc(O)cc2)n1-c1ccc(O)cc1,·,–,55,–,–
CSc1ncc(Br)c(N2CC2)n1,·,·,–,·,·
O=c1[nH]c(=O)n(Cc2ccc(F)cc2)c(O)c1C=NCCN1CCCCC1,–,–,–,–,–
C[CH2][Hg][S]c1ccccc1C(=O)O,·,·,–,·,3.0
COc1ccccc1OP(=O)(Nc1cccnc1)Oc1ccccc1OC,–,–,60,–,–
CCn1nc(/C=C/c2ccccc2)nc2c(=O)n(C)c(=O)nc1-2,–,101,–,–,·
COc1cccc(-n2c(/C=C/c3ccc(O)c(O)c3)nc3ccccc3c2=O)c1,–,–,72,–,–
COc1ccc(CCNC(=O)c2c(N)n(CCN3CCOCC3)c3nc4ccccc4nc23)cc1OC,–,–,57,–,–
Cc1cccc(C(O)(C(=O)O)c2ccccc2)c1 (stereo not given),·,·,–,·,·
Cc1cc(-c2cc(C)c(N)c(C)c2)cc(C)c1N,·,·,–,·,·
Cn1ccnc1P(=S)(c1nccn1C)c1nccn1C,–,–,–,–,–
SMILES,Cl transport mod,Calb FLC,Cardio protect,PHOSPHO1 inh,Efflux pump mplx
CCC(C)N1C(=O)NC(=O)C2(Cc3c(ccc4ccccc34)N(C)C2)C1=O (stereo not given),–,–,69,–,–
CCCCn1c(C)c(C(=O)O)c2cc(OC)c3ccccc3c21,·,–,–,–,–
S=C(c1ccc(Cl)cc1)N1CCOCC1,·,–,–,62,–
CCOc1ccc(-c2cc(C)[n+](CCO)c(-c3ccc(OCC)cc3)c2)cc1,–,92,–,–,–
O=c1c2ccccc2nc(CSc2ncnc3nc[nH]c23)n1-c1ccc(Cl)c(Cl)c1,·,–,68,–,–
COc1ccc(Cn2c(O)c(/C=N/NC(=O)c3ccccc3)c(=O)[nH]c2=O)cc1,–,81,–,–,–
COc1ccc(-n2c(/C=C/c3ccc(O)cc3)nc3ccccc3c2=O)cc1,·,–,53,·,–
O=C([O-])c1ccc(-[n+]2c(-c3ccccc3)cc(-c3ccccc3)cc2-c2ccccc2)cc1,·,–,–,·,–
O=C1NC(=O)N(c2ccc(Cl)cc2)C(=O)/C1=C/c1coc2ccc(O)cc2c1=O,-4.6,–,–,–,–
COc1ccc(Cn2c(O)c(C=NCCN3CCOCC3)c(=O)[nH]c2=O)cc1,9.1,–,–,–,–

# Screening results as filed in PubChem BioAssay.
